# Of roughly 7,900 targets only a part is listed; those with a hit were picked by preference. About 0.6% of all pairs of compound and target were hits. Values without a mark were called inactive.
# How the values were obtained:
# Experiment in all cases: log2 fold change, soluble protein after heating vs DMSO (PISA); higher = thermal stabilisation; K562 cells, 10 uM, 30 min; active = over 0.2 and 3.5 SD of the protein, either way, in both replicates (recomputed)
# [1] = compound: CC[C@@H]1C(=O)N(C)c2cnc(Nc3ccc(C(=O)NC4CCN(C)CC4)cc3OC)nc2N1C1CCCC1
# Method in brief: (§1)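 K562 cells at 2×10^6 cells/mL were treated with 10 μM compound for 30 min. Aliquots were heated for 3 min across 48°C-58°C, pooled, and extracted in PBS with 0.5% NP-40 at 4°C; soluble protein was the supernatant after 21,000xg for 90 min. Soluble protein was quantified by TMTpro 16plex LC-MS/MS with channel sums equalised, and reported as log2 fold change in thermal stability against DMSO controls, with values from duplicates.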
# volasertib = compound: CC[C@@H]1C(=O)N(C)c2cnc(Nc3ccc(C(=O)N[C@H]4CC[C@H](N5CCN(CC6CC6)CC5)CC4)cc3OC)nc2N1C(C)C [volasertib]
# Method in brief: as §1
# [2] = compound: CC[C@H](C)N1C=C(C2=C(C=C(C=C21)C3=CN=C(C=C3)N4CCNCC4)C(=O)NCC5=C(C=C(NC5=O)C)C)C
# Method in brief: as §1
# epoxomicin = compound: CC[C@H](C)[C@@H](C(=O)N[C@@H]([C@@H](C)O)C(=O)N[C@@H](CC(C)C)C(=O)[C@]1(CO1)C)NC(=O)[C@H]([C@@H](C)CC)N(C)C(=O)C [epoxomicin]
# Method in brief: as §1
# [3] = compound: CCn1c(C(=O)N(C2CC2)C2CC2)cc2c3c(ncn3C)c(Nc3cc(C)n(C)n3)nc21
# Method in brief: as §1
# [4] = compound: CCn1cc(-c2ccnc3[nH]c(-c4cccc(CN(C)C)c4)cc23)c(-c2ccc(NC(=O)N(C)C)cc2)n1
# Method in brief: as §1
# [5] = compound: CN(C)CC(=O)Nc1ccc2[nH]c(=O)c3ccccc3c2c1
# Method in brief: as §1
# rosiglitazone = compound: CN(CCOC1=CC=C(C=C1)C[C@H]2C(=O)NC(=O)S2)C3=CC=CC=N3 (racemic) [rosiglitazone]
# Method in brief: as §1
# [6] = compound: CN1C2=C(C3=C1C(=O)N(N=C3)CC4=CC(=CC=C4)N)SC(=C2)S(=O)C
# Method in brief: as §1
# [7] = compound: CN1CCC(CNc2ccc3ncc(-c4cccc(OC(F)(F)F)c4)n3n2)CC1
# Method in brief: as §1
# Sequence of UniProt Q8N1F8 (Q8N1F8 whole entry, looked up): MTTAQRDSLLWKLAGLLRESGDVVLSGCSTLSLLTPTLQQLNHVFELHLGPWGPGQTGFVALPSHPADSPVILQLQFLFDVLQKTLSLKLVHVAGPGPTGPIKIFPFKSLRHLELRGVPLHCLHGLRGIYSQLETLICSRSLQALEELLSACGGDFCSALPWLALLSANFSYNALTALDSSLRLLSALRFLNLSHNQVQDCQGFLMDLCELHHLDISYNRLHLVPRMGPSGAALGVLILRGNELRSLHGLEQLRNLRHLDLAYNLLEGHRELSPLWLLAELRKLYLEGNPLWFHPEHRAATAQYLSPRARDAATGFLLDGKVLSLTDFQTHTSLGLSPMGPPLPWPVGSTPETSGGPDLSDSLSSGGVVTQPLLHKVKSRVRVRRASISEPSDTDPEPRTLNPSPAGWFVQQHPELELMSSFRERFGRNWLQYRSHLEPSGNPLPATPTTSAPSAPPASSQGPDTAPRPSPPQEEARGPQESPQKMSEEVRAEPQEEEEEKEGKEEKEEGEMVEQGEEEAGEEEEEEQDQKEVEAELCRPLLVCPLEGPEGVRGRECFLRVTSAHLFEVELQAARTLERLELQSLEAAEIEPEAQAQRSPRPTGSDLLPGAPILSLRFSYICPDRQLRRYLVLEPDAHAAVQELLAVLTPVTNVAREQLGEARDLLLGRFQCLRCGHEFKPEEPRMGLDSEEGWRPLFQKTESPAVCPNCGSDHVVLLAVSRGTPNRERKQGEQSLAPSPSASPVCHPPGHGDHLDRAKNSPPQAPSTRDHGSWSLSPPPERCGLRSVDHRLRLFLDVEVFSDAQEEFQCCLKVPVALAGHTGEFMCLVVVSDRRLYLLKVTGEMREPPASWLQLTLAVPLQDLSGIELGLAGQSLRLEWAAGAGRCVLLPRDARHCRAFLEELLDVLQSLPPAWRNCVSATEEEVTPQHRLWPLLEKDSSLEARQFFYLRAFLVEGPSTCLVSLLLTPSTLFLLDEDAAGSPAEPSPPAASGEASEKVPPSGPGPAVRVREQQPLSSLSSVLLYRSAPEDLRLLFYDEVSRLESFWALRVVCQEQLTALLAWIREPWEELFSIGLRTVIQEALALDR
# Sequence of UniProt Q8WXA9 (Q8WXA9 whole entry, looked up): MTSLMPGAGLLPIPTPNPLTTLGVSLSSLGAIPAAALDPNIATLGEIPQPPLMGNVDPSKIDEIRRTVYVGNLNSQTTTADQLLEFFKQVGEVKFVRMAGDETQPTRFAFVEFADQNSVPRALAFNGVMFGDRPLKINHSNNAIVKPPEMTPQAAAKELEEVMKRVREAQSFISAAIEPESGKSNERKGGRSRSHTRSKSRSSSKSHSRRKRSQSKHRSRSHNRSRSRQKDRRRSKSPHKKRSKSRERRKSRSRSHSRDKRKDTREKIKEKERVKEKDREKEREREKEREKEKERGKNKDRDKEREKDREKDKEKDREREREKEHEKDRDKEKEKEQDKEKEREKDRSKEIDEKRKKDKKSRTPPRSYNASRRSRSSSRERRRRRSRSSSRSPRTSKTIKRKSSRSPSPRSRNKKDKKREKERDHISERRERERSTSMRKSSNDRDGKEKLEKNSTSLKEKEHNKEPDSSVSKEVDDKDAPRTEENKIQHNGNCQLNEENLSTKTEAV
# Sequence of UniProt O60493 (O60493 whole entry, looked up): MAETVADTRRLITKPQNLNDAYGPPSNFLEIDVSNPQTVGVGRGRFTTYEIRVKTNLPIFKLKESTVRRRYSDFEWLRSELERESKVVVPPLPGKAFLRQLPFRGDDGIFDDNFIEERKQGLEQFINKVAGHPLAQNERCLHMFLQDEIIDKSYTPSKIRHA
# Sequence of UniProt Q9Y5X3 (Q9Y5X3 whole entry, looked up): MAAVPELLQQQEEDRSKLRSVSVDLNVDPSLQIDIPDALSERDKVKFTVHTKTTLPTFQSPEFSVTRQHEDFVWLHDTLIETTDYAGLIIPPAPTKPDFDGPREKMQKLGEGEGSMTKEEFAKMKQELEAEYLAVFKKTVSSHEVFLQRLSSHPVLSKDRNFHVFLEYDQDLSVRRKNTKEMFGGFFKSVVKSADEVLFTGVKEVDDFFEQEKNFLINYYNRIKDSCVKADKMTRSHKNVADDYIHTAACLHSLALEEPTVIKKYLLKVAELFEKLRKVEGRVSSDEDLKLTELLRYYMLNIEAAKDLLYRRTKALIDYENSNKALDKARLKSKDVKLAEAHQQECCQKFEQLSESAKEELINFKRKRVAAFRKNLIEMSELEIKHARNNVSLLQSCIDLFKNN
# Sequence of UniProt O15198 (O15198 whole entry, looked up): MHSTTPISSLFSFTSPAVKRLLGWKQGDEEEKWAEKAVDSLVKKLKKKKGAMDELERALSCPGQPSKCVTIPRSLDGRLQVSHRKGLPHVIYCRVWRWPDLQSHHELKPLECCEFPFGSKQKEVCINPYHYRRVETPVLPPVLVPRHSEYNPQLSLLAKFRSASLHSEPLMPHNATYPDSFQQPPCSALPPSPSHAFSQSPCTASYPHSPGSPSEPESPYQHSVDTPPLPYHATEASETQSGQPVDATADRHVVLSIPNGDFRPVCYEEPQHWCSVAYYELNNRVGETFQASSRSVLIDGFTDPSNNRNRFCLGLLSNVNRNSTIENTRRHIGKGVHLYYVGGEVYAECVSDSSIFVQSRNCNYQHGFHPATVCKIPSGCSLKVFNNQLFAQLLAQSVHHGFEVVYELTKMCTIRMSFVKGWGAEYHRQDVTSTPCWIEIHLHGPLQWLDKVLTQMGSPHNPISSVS
# Sequence of UniProt P27105 (P27105 whole entry, looked up): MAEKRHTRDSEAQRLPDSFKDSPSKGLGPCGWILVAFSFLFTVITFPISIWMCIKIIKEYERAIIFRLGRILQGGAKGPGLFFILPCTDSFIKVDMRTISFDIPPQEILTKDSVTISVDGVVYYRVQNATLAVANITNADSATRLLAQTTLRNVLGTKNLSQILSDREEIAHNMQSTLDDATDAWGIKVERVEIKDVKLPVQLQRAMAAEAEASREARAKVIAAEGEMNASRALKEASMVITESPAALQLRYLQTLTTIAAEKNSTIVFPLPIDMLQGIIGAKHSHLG
# Sequence of UniProt P12931 (P12931 whole entry, looked up): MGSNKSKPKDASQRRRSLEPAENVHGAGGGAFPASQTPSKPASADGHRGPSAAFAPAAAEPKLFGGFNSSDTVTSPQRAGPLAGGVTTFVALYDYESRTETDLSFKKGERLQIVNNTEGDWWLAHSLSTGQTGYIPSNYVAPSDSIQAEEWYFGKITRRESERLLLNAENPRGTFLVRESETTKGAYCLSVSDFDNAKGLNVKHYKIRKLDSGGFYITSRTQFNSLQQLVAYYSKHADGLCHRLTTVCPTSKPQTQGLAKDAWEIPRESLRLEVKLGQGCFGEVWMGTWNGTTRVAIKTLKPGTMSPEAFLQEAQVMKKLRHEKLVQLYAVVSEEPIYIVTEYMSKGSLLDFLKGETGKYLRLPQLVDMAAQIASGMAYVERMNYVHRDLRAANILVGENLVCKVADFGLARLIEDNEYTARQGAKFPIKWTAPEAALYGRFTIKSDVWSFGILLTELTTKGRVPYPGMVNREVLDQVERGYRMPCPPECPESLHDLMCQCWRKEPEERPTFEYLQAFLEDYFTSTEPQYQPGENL
# Sequence of UniProt Q01085 (Q01085 whole entry, looked up): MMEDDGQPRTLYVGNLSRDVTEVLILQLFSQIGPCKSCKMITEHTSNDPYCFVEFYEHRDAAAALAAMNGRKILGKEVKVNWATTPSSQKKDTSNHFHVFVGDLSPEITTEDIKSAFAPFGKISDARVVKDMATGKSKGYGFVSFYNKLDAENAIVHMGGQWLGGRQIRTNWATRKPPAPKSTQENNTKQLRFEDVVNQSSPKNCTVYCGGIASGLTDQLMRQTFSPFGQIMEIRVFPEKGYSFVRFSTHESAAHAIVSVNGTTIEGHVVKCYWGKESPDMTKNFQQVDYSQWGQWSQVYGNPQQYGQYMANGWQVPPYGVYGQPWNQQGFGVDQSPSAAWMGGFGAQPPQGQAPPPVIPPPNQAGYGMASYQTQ
# Sequence of UniProt P84103 (P84103 whole entry, looked up): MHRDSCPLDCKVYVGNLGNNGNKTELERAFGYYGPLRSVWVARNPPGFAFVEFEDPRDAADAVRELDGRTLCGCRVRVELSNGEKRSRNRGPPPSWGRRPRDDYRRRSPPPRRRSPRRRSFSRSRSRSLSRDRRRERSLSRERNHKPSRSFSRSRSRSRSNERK
# Sequence of UniProt Q9UMY4 (Q9UMY4 whole entry, looked up): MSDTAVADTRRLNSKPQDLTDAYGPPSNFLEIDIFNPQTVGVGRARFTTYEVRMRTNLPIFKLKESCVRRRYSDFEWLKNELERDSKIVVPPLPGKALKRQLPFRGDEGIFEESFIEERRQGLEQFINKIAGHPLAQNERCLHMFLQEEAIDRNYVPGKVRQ
# Sequence of UniProt O75494 (O75494 whole entry, looked up): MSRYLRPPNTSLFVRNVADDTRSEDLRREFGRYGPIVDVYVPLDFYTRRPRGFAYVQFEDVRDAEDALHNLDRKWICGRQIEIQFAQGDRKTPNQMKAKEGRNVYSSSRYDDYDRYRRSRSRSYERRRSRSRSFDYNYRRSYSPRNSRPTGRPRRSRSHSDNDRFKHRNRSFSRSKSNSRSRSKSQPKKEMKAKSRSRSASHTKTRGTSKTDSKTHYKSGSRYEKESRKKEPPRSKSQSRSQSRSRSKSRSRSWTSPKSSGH
# Sequence of UniProt Q13501 (Q13501 whole entry, looked up): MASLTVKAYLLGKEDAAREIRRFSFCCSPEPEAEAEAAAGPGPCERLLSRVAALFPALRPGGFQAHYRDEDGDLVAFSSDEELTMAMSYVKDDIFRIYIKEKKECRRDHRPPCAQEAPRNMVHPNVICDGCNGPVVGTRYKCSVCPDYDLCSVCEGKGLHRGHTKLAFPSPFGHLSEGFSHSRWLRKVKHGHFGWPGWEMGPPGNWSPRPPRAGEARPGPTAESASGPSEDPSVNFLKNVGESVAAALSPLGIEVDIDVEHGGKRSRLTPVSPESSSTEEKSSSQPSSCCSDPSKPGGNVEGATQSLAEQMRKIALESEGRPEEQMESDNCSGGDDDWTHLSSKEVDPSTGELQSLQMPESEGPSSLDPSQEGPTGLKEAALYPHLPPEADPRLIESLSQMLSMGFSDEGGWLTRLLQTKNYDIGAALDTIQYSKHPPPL
Target,log2 fold change [1],log2 fold change (volasertib),log2 fold change [2],log2 fold change (epoxomicin),log2 fold change [3],log2 fold change [4],log2 fold change [5],log2 fold change (rosiglitazone),log2 fold change [6],log2 fold change [7]
TBC1D15 isoform 3 (UniProt Q8TC07),-0.221,-0.485 (active),0.04,0.004,-0.081,-0.024,0.031,0.05,0.018,-0.241 (active)
SRPRA (UniProt P08240),-0.116,-0.107,0.007,0.02,-0.07,-0.036,0.032,-0.002,-0.055,0.009
TLK2 isoform 2 (UniProt Q86UE8),-0.015,-0.112,0.029,-0.01,0.057,-0.024,-0.012,0.014,-0.039,-0.054
SRP72 (UniProt O76094),-0.093,-0.518,0.119,0.001,-0.104,-0.034,0.03,0.047,0.119,-0.168
SMCHD1 (UniProt A6NHR9),0.009,-0.326,0.098,-0.189,-0.015,-0.085,0.032,-0.118,-0.023,-0.144
SLC38A9 (UniProt Q8NBW4),-0.013,-0.003,-0.022,-0.02,0.007,0.055,-0.039,0.003,0.029,-0.197
SNUPN (UniProt O95149),-0.133,-0.296 (active),0.014,-0.013,0.019,-0.076,0.003,-0.001,-0.01,-0.004
STK11IP (UniProt Q8N1F8),-0.224,-0.517 (active),0.103,0.069,-0.051,-0.006,0.025,0.011,0.026,-0.233
SREK1 isoform 2 (UniProt Q8WXA9),-0.122,-0.22,0.037,-0.021,0.021,-0.098,-0.029,0.015,0.026,-0.035
STAT5B (UniProt P51692),-0.221,-0.333,0.36,0.004,-0.037,0.052,0.105,-0.003,-0.063,-0.045
SNX9 (UniProt Q9Y5X1),-0.125,-0.309 (active),0.04,-0.02,-0.018,-0.021,-0.006,0.025,0.009,-0.137
SRSF3 (UniProt P84103),0.198,0.313,-0.075,-0.213,0.028,0.189,-0.139,-0.115,0.18,0.233
SNX1 (UniProt Q13596),-0.135,-0.113,0.096,0.037,-0.096,-0.107,0.003,0.079,-0.029,-0.605 (active)
SNX5 (UniProt Q9Y5X3),-0.136,-0.129,0.076,0.05,-0.026,-0.099,0.027,0.069,-0.001,-0.289 (active)
SRSF10 (UniProt O75494),0.141,0.274,-0.197,-0.408,0.047,0.276,-0.127,-0.073,0.498,0.237
SSR3 isoform 2 (UniProt Q9UNL2),0.05,0.059,-0.075,-0.054,0.062,-0.069,0.087,-0.002,0.056,0.195
STOM (UniProt P27105),0.087,0.096,-0.08,-0.006,0.009,-0.164,-0.057,-0.065,0.085,0.317 (active)
SSRP1 (UniProt Q08945),-0.121,-0.412 (active),0.052,0.02,-0.073,0.007,0.01,0.052,-0.003,-0.067
SPAG9 (UniProt O60271),-0.039,-0.168,0.046,0.028,-0.014,0.02,0.02,0.043,-0.009,-0.203
TIAL1 isoform 2 (UniProt Q01085),0.042,-0.042,0.006,0.001,0.01,0.026,-0.056,-0.019,-0.063,-0.03
SNX3 (UniProt O60493),-0.071,-0.147,0.107,-0.033,-0.176,0.057,0.077,0.018,0.116,-0.319
STXBP5 (UniProt Q5T5C0),-0.085,-0.344 (active),0.021,0.151,-0.019,0.046,0.033,0.007,0.015,-0.006
SMAD9 (UniProt O15198),0.059,-0.417 (active),-0.137,0.026,-0.006,0.035,0.043,0.13,-0.087,-0.261
SRC isoform 2 (UniProt P12931),0.079,-0.03,0.108,-0.16,-0.101,-0.066,-0.032,0.029,-0.002,-0.149
SLK isoform 2 (UniProt Q9H2G2),-0.095,-0.161,0.05,0.052,-0.002,-0.271 (active),-0.016,0.041,-0.022,-0.152
SP3 (UniProt Q02447),0.03,0.104,-0.019,-0.194,0.025,0.068,-0.074,-0.062,0.058,0.028
SQSTM1 (UniProt Q13501),-0.09,-0.204,0.021,-0.056,0.041,-0.112,0.042,0.012,0.043,-0.022
SMG1 (UniProt Q96Q15),-0.137,-0.391 (active),0.158,0.024,0.002,0.05,0.046,-0.003,0.129,-0.02
STAM2 (UniProt O75886),-0.039,-0.297 (active),0.063,0.039,-0.007,-0.056,0,0.022,-0.033,-0.128
SNX12 isoform 1 (UniProt Q9UMY4),-0.124,-0.252 (active),0.069,0.028,-0.068,0.043,-0.012,0.058,0.045,-0.275 (active)

# From the supplement of paper PMC10849652
